Results taken from the supplement of paper PMC8975748.
Counter-ions that a name gives are not always drawn. ± gives the standard deviation of the averaged measurements.

Legend:
[1] = tested on: Saccharomyces cerevisiae BY4741 SeMeCo community; assay: mean cell size (pixel area) (pixels); higher = larger cells; details: 10 µM; 24 h; SM minimal medium
Procedure, shortened: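 A four-plasmid fluorescent Saccharomyces cerevisiae BY4741 community was tested; each plasmid complements one auxotrophy and carries a fluorescent marker. An overnight preculture at OD600 = 1.0 was diluted to OD600 = 0.3, and 70 µl was added to 384-well plates acoustically predosed with drug (final 10 µM) in SM medium for 24 h. Cells were fixed with paraformaldehyde and imaged by automated confocal microscopy, with analysis in Harmony. Mean cell pixel area per well is averaged over 3 replicates. Same SeMeCo high-content imaging drug screen: Selleck FDA-approved drugs at 10 µM, 24 h in SM medium, 384-well plates, 3 replicates.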

[2] = tested on: Saccharomyces cerevisiae BY4741 SeMeCo community; assay: z-score of subpopulation abundance vs DMSO median, subpopulation auxotrophic for M; higher = larger share of this subpopulation than in DMSO controls; details: 10 µM; 24 h; SM minimal medium; subpopulation (auxotrophy): M
Procedure, shortened: (§1)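 Four plasmids, each restoring a single auxotrophy and encoding a distinct fluorescent protein, were carried by a Saccharomyces cerevisiae BY4741 community. After overnight growth to OD600 1.0 and dilution to 0.3, 70 µl per well was grown for 24 h in minimal SM medium on 384-well plates acoustically predosed with library drugs at 10 µM final. Following paraformaldehyde fixation, automated confocal microscopy was used, with single-auxotroph fluorescent strains defining thresholds and autofluorescence correction. Subpopulation abundance was then scored as a z-score against the vehicle-well median.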

[3] = tested on: Saccharomyces cerevisiae BY4741 SeMeCo community; assay: z-score of subpopulation abundance vs DMSO median, subpopulation auxotrophic for L; higher = larger share of this subpopulation than in DMSO controls; details: 10 µM; 24 h; SM minimal medium; subpopulation (auxotrophy): L
Procedure, shortened: as §1

[4] = tested on: Saccharomyces cerevisiae BY4741 SeMeCo community; assay: z-score of subpopulation abundance vs DMSO median, subpopulation auxotrophic for U; higher = larger share of this subpopulation than in DMSO controls; details: 10 µM; 24 h; SM minimal medium; subpopulation (auxotrophy): U
Procedure, shortened: as §1

[5] = tested on: Saccharomyces cerevisiae BY4741 SeMeCo community; assay: z-score of subpopulation abundance vs DMSO median, subpopulation auxotrophic for H; higher = larger share of this subpopulation than in DMSO controls; details: 10 µM; 24 h; SM minimal medium; subpopulation (auxotrophy): H
Procedure, shortened: as §1

[6] = tested on: Saccharomyces cerevisiae BY4741 SeMeCo community; assay: z-score of subpopulation abundance vs DMSO median, subpopulation auxotrophic for LM; higher = larger share of this subpopulation than in DMSO controls; details: 10 µM; 24 h; SM minimal medium; subpopulation (auxotrophy): LM
Procedure, shortened: as §1

[7] = tested on: Saccharomyces cerevisiae BY4741 SeMeCo community; assay: z-score of subpopulation abundance vs DMSO median, subpopulation auxotrophic for HM; higher = larger share of this subpopulation than in DMSO controls; details: 10 µM; 24 h; SM minimal medium; subpopulation (auxotrophy): HM
Procedure, shortened: as §1

[8] = tested on: Saccharomyces cerevisiae BY4741 SeMeCo community; assay: z-score of subpopulation abundance vs DMSO median, subpopulation auxotrophic for UM; higher = larger share of this subpopulation than in DMSO controls; details: 10 µM; 24 h; SM minimal medium; subpopulation (auxotrophy): UM
Procedure, shortened: as §1

[9] = tested on: Saccharomyces cerevisiae BY4741 SeMeCo community; assay: z-score of subpopulation abundance vs DMSO median, subpopulation auxotrophic for HL; higher = larger share of this subpopulation than in DMSO controls; details: 10 µM; 24 h; SM minimal medium; subpopulation (auxotrophy): HL
Procedure, shortened: as §1

[10] = tested on: Saccharomyces cerevisiae BY4741 SeMeCo community; assay: z-score of subpopulation abundance vs DMSO median, subpopulation auxotrophic for HLU; higher = larger share of this subpopulation than in DMSO controls; details: 10 µM; 24 h; SM minimal medium; subpopulation (auxotrophy): HLU
Procedure, shortened: as §1

[11] = tested on: Saccharomyces cerevisiae BY4741 SeMeCo community; assay: z-score of subpopulation abundance vs DMSO median, subpopulation auxotrophic for HLM; higher = larger share of this subpopulation than in DMSO controls; details: 10 µM; 24 h; SM minimal medium; subpopulation (auxotrophy): HLM
Procedure, shortened: as §1

[12] = tested on: Saccharomyces cerevisiae BY4741 SeMeCo community; assay: z-score of subpopulation abundance vs DMSO median, subpopulation auxotrophic for HUM; higher = larger share of this subpopulation than in DMSO controls; details: 10 µM; 24 h; SM minimal medium; subpopulation (auxotrophy): HUM
Procedure, shortened: as §1

[13] = tested on: Saccharomyces cerevisiae BY4741 SeMeCo community; assay: z-score of subpopulation abundance vs DMSO median, subpopulation auxotrophic for LUM; higher = larger share of this subpopulation than in DMSO controls; details: 10 µM; 24 h; SM minimal medium; subpopulation (auxotrophy): LUM
Procedure, shortened: as §1

[14] = tested on: Saccharomyces cerevisiae BY4741 SeMeCo community; assay: z-score of subpopulation abundance vs DMSO median, subpopulation auxotrophic for HLUM; higher = larger share of this subpopulation than in DMSO controls; details: 10 µM; 24 h; SM minimal medium; subpopulation (auxotrophy): HLUM
Procedure, shortened: as §1

[15] = tested on: Saccharomyces cerevisiae BY4741 SeMeCo community; assay: z-score of prototroph abundance vs DMSO median; higher = larger share of this subpopulation than in DMSO controls; details: 10 µM; 24 h; SM minimal medium; subpopulation (auxotrophy): Prototroph
Procedure, shortened: as §1

[16] = tested on: Saccharomyces cerevisiae BY4741 SeMeCo community; assay: z-score of subpopulation abundance vs DMSO median, subpopulation auxotrophic for HU; higher = larger share of this subpopulation than in DMSO controls; details: 10 µM; 24 h; SM minimal medium; subpopulation (auxotrophy): HU
Procedure, shortened: as §1

Row | SMILES | mean cell size [1] | z-score of subpopulation abundance [2] | z-score of subpopulation abundance [3] | z-score of subpopulation abundance [4] | z-score of subpopulation abundance [5] | z-score of subpopulation abundance [6] | z-score of subpopulation abundance [7] | z-score of subpopulation abundance [8] | z-score of subpopulation abundance [9] | z-score of subpopulation abundance [10] | z-score of subpopulation abundance [11] | z-score of subpopulation abundance [12] | z-score of subpopulation abundance [13] | z-score of subpopulation abundance [14] | z-score of prototroph abundance [15] | z-score of subpopulation abundance [16]
1 | C#C[C@]1(O)CC[C@H]2[C@@H]3CCc4cc(OC5CCCC5)ccc4[C@H]3CC[C@@]21C [Quinestrol] | 12.4 ± 0.25 | 0.32 | 1.42 | -0.2 | 0.33 | -0.07 | 0.17 | -0.33 | 0.28 | 0.72 | 0.37 | 0.52 | 0.36 | 0.63 |  | 
2 | CC[C@H]1OC(=O)C[C@@H](O)[C@H](C)[C@@H](O[C@@H]2O[C@H](C)[C@@H](O[C@H]3C[C@@](C)(O)[C@@H](O)[C@H](C)O3)[C@H](N(C)C)[C@H]2O)[C@@H](CC=O)C[C@@H](C)C(=O)/C=C/C(C)=C/[C@@H]1CO[C@@H]1O[C@H](C)[C@@H](O)[C@@H](OC)[C@H]1OC [Tylosin] | 12.16 ± 0.07 | -0.28 | 1.29 | 0.25 | 2.22 |  | 0.74 | 0.88 | 2.73 | 0.34 | 0.99 | 1.06 | 1.17 | 0.01 | -1.25 | 
3 | Cc1ccsc1/C=C/C1=NCCCN1C [Morantel tartrate] | 12.28 ± 0.098 | 0.85 | -1.36 | 0.23 | -1.74 | -0.48 | -0.19 | 0.1 | -0.87 | -0.25 | -0.2 |  | -0.24 | -0.47 | 0.27 | 0.3
4 | C[C@@H]1CC(=O)NN=C1c1ccc(NN=C(C#N)C#N)cc1 [Levosimendan] | 12.5 ± 0.19 | -0.05 | -0.16 |  | -0.43 | -0.47 | 0.22 | 0.05 | -0.63 | -0.67 | -0.43 | 0.67 | -0.29 | -0.43 | -0.07 | 0.25
5 | O=C(O)c1ccccc1C(=O)Nc1ccc(S(=O)(=O)Nc2nccs2)cc1 [Phthalylsulfathiazole] |  | 1.08 | -0.97 | 1.18 | -0.26 | 0.02 | 0.77 | 1.23 | -0.66 | 0.04 | -0.76 | 0.99 | -0.13 | 0.99 | -0.99 | 1.23
6 | CC(=O)OCC[N+](C)(C)C [Acetylcholine iodide] | 12.42 ± 0.1 | -0.32 | -0.73 | 0.13 | -0.21 | -0.62 | -1.48 | -0.32 | -0.89 | 0.05 | -1.52 | -0.36 |  | -1.3 |  | -0.12
7 | Cc1cc(=O)n(-c2ccccc2)n1C [Antipyrine] | 12.6 ± 0.13 | 0.62 | -0.59 | -0.44 | -1.04 |  | -0.59 | -1.23 |  | -0.53 | -0.18 | -0.77 | 0.02 | -0.47 | 0.87 | -0.64
8 | Fc1ccc([C@@H]2CCNC[C@H]2COc2ccc3c(c2)OCO3)cc1 [Paroxetine HCl] | 12.47 ± 0.086 | -0.31 | -0.43 | 0.75 | 0.09 | -0.61 | -0.49 | -0.16 | 0.14 | -0.09 | 0.16 | -0.39 | -1.08 | 0.06 | 0.34 | 
9 | CN[C@H](CC(C)C)C(=O)N[C@H]1C(=O)N[C@@H](CC(N)=O)C(=O)N[C@H]2C(=O)N[C@H]3C(=O)N[C@H](C(=O)N[C@H](C(=O)O)c4cc(O)cc(O)c4-c4cc3ccc4O)[C@H](O)c3ccc(c(Cl)c3)Oc3cc2cc(c3O[C@@H]2O[C@H](CO)[C@@H](O)[C@H](O)[C@H]2O[C@H]2C[C@](C)(N)[C@H](O)[C@H](C)O2)Oc2ccc(cc2Cl)[C@H]1O [Vancomycin HCl] |  | 0.48 | -0.67 | -0.35 | -0.1 | 0.26 | 0.33 | 0.58 | -0.36 | -0.51 | 0.73 | 0.51 |  | -0.53 | 0 | 0.05
10 | CN1C[C@@H]2C[C@H]1CN2c1cc2c(cc1F)c(=O)c(C(=O)O)cn2C1CC1 [Danofloxacin Mesylate] |  | 0.03 | -0.69 | 0.06 | 0.54 | -0.68 | -0.46 | 0 | -0.06 | 0.21 | -0.5 | -0.05 | -0.46 | -0.14 | 0.27 | -0.09
11 | Cn1c(=O)c2c(ncn2CC2OCCO2)n(C)c1=O [Doxofylline] |  | -0.41 | 0.55 | -0.22 | -0.27 | 0.49 | -0.89 |  | 0.28 | -0.64 | -0.9 | -0.34 | -0.24 | -0.8 |  | -0.64
12 | c1ccc(C2CN3CCSC3=N2)cc1 (stereo not drawn) [Tetramisole HCl] | 11.9 ± 0.12 | -0.44 | 0.54 | -0.11 | -0.14 | 0.13 |  | 0.02 | 0.08 | 0.35 | -0.45 | -0.09 | 0.46 | 0.92 | 0.24 | 0.01
13 | CO/N=C(\C(=O)N[C@@H]1C(=O)N2C(C(=O)O)=C(CSc3nc(=O)c(O)nn3C)CS[C@H]12)c1csc(N)n1 [Ceftriaxone Sodium Trihydrate] | 12.23 ± 0.09 | -1.17 | 2.07 | 0.09 | -0.32 | -0.18 |  | -2.42 | 0.91 | 2.14 | 0.5 | -2.14 | -0.43 | 0.83 | 0.45 | 0.14
14 | CCc1nn(CCCN2CCN(c3cccc(Cl)c3)CC2)c(=O)n1CCOc1ccccc1 [Nefazodone hydrochloride] | 12.38 ± 0.1 | -0.42 | 0.67 | -0.01 | 2.06 | -0.3 |  | -0.31 | 0.71 | 0.16 | 0.6 | -0.23 | 0.49 | 0.44 | -1.27 | 0.21
